TbPYK inhibitor – qHTS of Trypanosoma Brucei Inhibitors; 0.12% of 410,000 active; AID 624173, 2012; TbPYK enzyme, Kinase-Glo Plus ATP luminescence, 45 min; pyruvate kinase (Trypanosoma brucei), Q57TT1; Potency, µM (series often up to 76.8 µM), inactives show top-dose activity, negative = inhibition, usual class: inhibitors; further: nearly all actives have a fitted effect of over 50% in size
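Luminescent Kinase-Glo Plus end-point after 45 min room-temperature reaction of T. brucei pyruvate kinase started with 130 uM ADP (final). Buffer TEA 50 mM pH 7.2 with KCl, MgCl2, BSA, Tween-20; titration-based qHTS with fitted concentration-effect curves.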
Giardia FBPA inh – qHTS Assay for Inhibitors of Fructose-1,6-bisphosphate Aldolase from Giardia Lamblia | 0.71% of 290,000 active | A8B2U2 | purified Giardia FBPA | Potency, µM (doses to about 59.6 µM), without a hit: at the highest dose activity, negative = inhibition, most hits filed as inhibitors; further: nearly all actives have a fitted effect of over 55% in size
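40 nM FBPA preincubated 10 min at RT with compound (up to 57.5 uM final), then substrate plus GAPDH/TPI/NAD/arsenate coupling and diaphorase/resazurin added. Fluorescence read after 20 min at RT, 525/598 nm.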
RE007 growth inh – qHTS Assay for Inhibitors of the HIV-1 protein Vpr; 0.21% of 360,000 active; S. pombe RE007 Vpr strain, BacTiter-Glo ATP luminescence, 24 h; Potency, µM (series often up to 92.2 µM), without a hit: at the top dose activity change, negative = less growth, usual class: inhibitors; AID 651644, 2012; active means well fitted falling curve with a large enough effect; inconclusive means small, poorly fitted or top-dose-only effect; inactive means no such curve, though single readings can be large or run the other way; further: nearly all actives have a fitted effect of over 50% in size
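Fission yeast RE007 carrying one integrated HIV-1 vpr copy, seeded at OD 0.01 in PMG+AL medium with 23 nL pinned compound. Grown 24 h at 30 degrees; viability read by BacTiter-Glo luminescence after 5 min.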
LmPK inhibitor – qHTS Assay for Inhibitors of Leishmania Mexicana Pyruvate Kinase (LmPK); purified LmPK, Kinase-Glo ATP luminescence, 1 h; Potency, µM (top dose mostly 57.5 µM), inactives show top-dose activity change, negative = inhibition, usual class: inhibitors; 0.37% of 290,000 active; AID 1721, 2009
Target sequence (Q27686 whole entry, looked up): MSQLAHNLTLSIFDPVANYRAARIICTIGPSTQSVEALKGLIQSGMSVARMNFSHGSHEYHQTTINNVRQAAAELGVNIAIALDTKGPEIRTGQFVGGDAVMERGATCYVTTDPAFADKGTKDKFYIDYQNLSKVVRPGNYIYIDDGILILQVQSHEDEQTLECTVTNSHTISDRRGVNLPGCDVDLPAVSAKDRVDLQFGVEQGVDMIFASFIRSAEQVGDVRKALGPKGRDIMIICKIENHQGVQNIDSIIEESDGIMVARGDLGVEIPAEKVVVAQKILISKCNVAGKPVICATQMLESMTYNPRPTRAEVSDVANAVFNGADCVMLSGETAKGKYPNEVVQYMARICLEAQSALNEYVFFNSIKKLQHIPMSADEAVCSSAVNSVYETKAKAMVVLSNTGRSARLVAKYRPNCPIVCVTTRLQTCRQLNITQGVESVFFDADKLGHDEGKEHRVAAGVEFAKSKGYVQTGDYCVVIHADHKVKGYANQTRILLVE
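ATP generated from ADP (0.1 mM) and PEP (0.5 mM) by 0.1 nM LmPK over 1 h at room temperature (pH 7.2 imidazole buffer) was detected by coupled luciferase luminescence. Values were normalized to uninhibited and no-enzyme wells.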
Sm TGR inh – qHTS Assay for the Inhibitors of Schistosoma Mansoni Peroxiredoxins | purified TGR, DTNB reduction, TNB absorbance 405 nm | Potency, µM (series often up to 114 µM), without a hit: at the highest dose activity change, negative = inhibition, hits mostly inhibitors | 3% of 360,000 active; further: nearly all actives have a fitted effect of over 60% in size
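TGR 20 nM + NADPH 100 uM (dispensed conc.), cpd preinc 15 min RT; start with NADPH (500 uM addition) then DTNB (15 mM addition). Kinetic TNB absorbance, 405 nm filter. Four-parameter Hill fit across titration.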
* = called active by the depositor; ? = inconclusive; nt = no result shown; [ ] = another dose, or the depositor's remark. Only some compounds are listed: those with a hit (about 3.3% of all), similar ones and a draw of the others. Unless noted, the call rests on the fitted dose curve; in most records, active means well fitted curve in the direction sought with a large enough effect; inconclusive means small, poorly fitted or top-dose-only effect, or another doubt; inactive means no such curve, though single readings can be large; an effect the other way counts as inactive or inconclusive. On the % scale 0 is the no-effect control and ±100 the full control effect; potency means the concentration at half of the fitted maximal effect.

SMILES | TbPYK inhibitor | Giardia FBPA inh | RE007 growth inh | LmPK inhibitor | Sm TGR inh
O=C(N/N=C\c1ccoc1)c1ccco1 | -2% | nt | 14% | 1% | 1%
CCCN1CCCc2cc(CN)ccc21 | 12% | ? | 18% | -8% | 14µM*
Cc1cc(Cl)ccc1NC(=O)CSc1nnc(Cc2cccs2)n1Cc1ccco1 | -4% | 5% | 16% | 7% | 20µM*
Cn1c(SCC(=O)NCc2ccco2)nnc1-c1ccccc1 | 2% | 2% | -1% | 0% | ?
COc1cc(O)c(C(=O)c2ccccc2)cc1O | nt | 3.5µM* | nt | nt | nt
CC(=O)c1ccc(-n2c(CCC(=O)O)ccc2-c2ccc(Cl)cc2)cc1 | 11% | 11% | -7% | 7% | 0%
Cc1[nH][nH]c(=O)c1C(c1cc([N+](=O)[O-])ccc1O)c1c(C)[nH][nH]c1=O | -5% | ? | -3% | 1% | -4%
Oc1ccc([C@H]2CNCc3c2ccc(O)c3O)cc1O | 3.2µM* | nt | nt | nt | nt
C/C(=N\NC(=O)c1ccc(-c2ccccc2)cc1)c1ccco1 | -5% | -1% | 0% | -2% | -4%
CCCNC(=O)c1onc(CS(=O)(=O)c2cc(C)cc(C)c2)c1C(=O)NCCC | -2% | nt | -21% | nt | nt
COc1ccc(NC(=O)c2noc3c2CSc2ccccc2-3)cc1Cl | 5% | nt | nt | nt | 7%
O=C(CSc1nnc(-c2ccccc2)n1Cc1ccco1)Nc1ccc2c(c1)OCCO2 | 1% | 2% | 15% | 5% | 35µM*
COCCCNC(=O)c1c(NC(=O)c2ccccc2Cl)n(Cc2ccccc2)c2nc3ccccc3nc12 | 2% | -21% | -7% | 2% | -2%
O=C(NCc1ccccn1)C1CCCN(S(=O)(=O)c2ccc(Br)cc2)C1 (stereo unspecified) | -3% | -2% | 12% | 5% | -10%
Cc1ccc(/C=C/C(=O)N2CCCC(C(N)=O)C2)o1 (stereo unspecified) | 3% | -1% | 7% | 3% | 32µM*
O=C(Nc1nc(-c2ccco2)c(-c2ccco2)s1)c1cnccn1 | 6% | nt | -5% | nt | 14µM*
O=C(C[N+]12CC[N+](CC(=O)c3ccc(F)cc3)(CC1)CC2)c1ccc(F)cc1 | -10% | 6% | 4% | 0% | -21%
COC1OC(COC(=O)c2ccccc2)C(OC(=O)c2ccccc2)C1OC(=O)c1ccccc1 (stereo unspecified) | -2% | 2% | 5% | 1% | 0%
O=C1C2=C(C(=O)c3ccccc31)C1O[C@](CCCCN3C(=O)c4ccccc4C3=O)(Cc3ccccc31)O2 | nt | ? | nt | -1%[11.5 µM] | ?
CS(=O)(=O)c1ccc(C(=O)NCCN2C(=O)S/C(=C\c3cccnc3)C2=O)cc1[N+](=O)[O-] | -4% | -9% | -2% | 0% | 8.9µM*
COC(=O)N1C(=O)[C@](c2ccc(OC)cc2)(C(C)C)N1C(=O)OC | 1% | 9% | -9% | -4% | 45µM*
CC(=O)c1cc(NC(=O)c2cccc(C(F)(F)F)c2)c(=O)oc1C | -21% | -6% | 6% | -9% | 35µM*
Nc1c(C(=O)NCc2ccc(Cl)cc2Cl)nnn1Cc1ccc(Br)cc1 | 2% | nt | nt | nt | -2%
CN(C)S(=O)(=O)N(CC(=O)NCCSCc1ccc(Cl)cc1Cl)c1ccccc1 | 4% | nt | nt | nt | 2%
CC(=O)Nc1c(C)nn(-c2ccc([N+](=O)[O-])cc2)c1C | 4% | -3% | 5% | -3% | -33%
SMILES | TbPYK inhibitor | Giardia FBPA inh | RE007 growth inh | LmPK inhibitor | Sm TGR inh
C=CCN1C(=O)N/C(=C/c2ccc(C)o2)C1=O | ? | 16µM* | ? | 3% | 32µM*
CCn1cnc2cc(NCc3ccc(N(C)C)cc3)ccc21 | -12% | 1% | -2% | -2% | 8.9µM*
O=[N+]([O-])c1cc(S(=O)(=O)N2CCCC2)ccc1O | 0% | 15% | 12% | 2% | 3%
COc1cc(C#Cc2c(-c3ccccc3)n(C)c3ccccc23)cc(OC)c1 | -5% | 3% | 3% | -1% | 7.9µM*
CN1CCN(c2ccc(S(=O)(=O)N3CCCCC3)cc2[N+](=O)[O-])CC1 | 7% | 0% | -3% | 7% | 1%
Cc1nnc(NC(=O)CSc2ccc(-c3ccco3)nn2)s1 | -21% | -25% | 13% | 9% | 14µM*
CCOC(=O)c1ccc(S(=O)(=O)N2CCC(N3CCCCCC3)CC2)cc1 | 1% | nt | -11% | nt | nt
O=C(Nc1nc(-c2ccco2)c(-c2ccco2)s1)c1c(F)cccc1Cl | -4% | nt | -9% | nt | 22µM*
Cc1c(Cl)cccc1NC(=O)Cn1cnc(S(=O)(=O)N2CCCC2)c1 | 2% | nt | -4% | 7% | 9%
O=C(NC(=S)Nc1ccc2c(c1)OCCO2)c1ccccc1 | 3% | -17% | -4% | -18% | 8.9µM*
COc1ccc(CCn2c3c(c(=O)[nH]c2=O)C(NC(=O)c2ccccc2F)(C(F)(F)F)C(=O)N3)cc1OC (stereo unspecified) | 5% | nt | nt | nt | -4%
COc1ccc2ccc3c(c2c1)N=C[C@]1(O3)N(C)c2ccccc2C1(C)C | -6% | 8.9µM* | -16% | 0% | 28µM*
COc1ccccc1CNC(=O)/C=C/c1ccc(Br)o1 | -14% | ? | -18% | -5% | 2.2µM*
COc1ccc(Cc2nnc(SCC(=O)NCc3ccco3)o2)cc1 | 1% | 1% | -3% | 5% | 50µM*
COc1ccc(C(=O)COC(=O)Cc2c[nH]c3ccccc23)c(OC)c1 | -2% | nt | -7% | nt | -4%
O=C(NCc1cccnc1)C(=O)Nc1nccs1 | nt | ? | nt | -1% | 11%
COc1ccccc1CCNC(=O)C(=O)NCC(c1ccco1)S(=O)(=O)c1ccc(C)cc1 (stereo unspecified) | 3% | nt | nt | nt | 14µM*
